Results on eleven compounds are retold here after PubChem BioAssay (NCATS).

The structures appear in SMILES notation. Values without a mark were called inactive. Records with an inconclusive call do not appear. Activity calls are given as the source filed them. Unless noted, the call rests on the fitted dose curve; in most records, active means well fitted curve in either direction with a large enough effect (not every such curve was filed as active); inconclusive means small, poorly fitted or top-dose-only effect, or another doubt; inactive means flat fitted curve, though single readings scatter.

Assay [1] is described as follows: AP1 Signaling Pathway (AID 357). Further: on the % scale 0 is the no-effect control and ±100 the full control effect. The settings on record: ME-180 AP-1-bla reporter, EGF-induced, beta-lactamase ratio, 5 h; at 17.2 µM (top of the series) unless noted. The essentials:
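AP-1-bla ME-180 cells with beta-lactamase reporter under AP-1 response element, stimulated with EC50 EGF; compounds titrated, 5 hours at 37 degrees Celsius. CCF4 read at 460/530 nm ratio; positive and negative modulators judged by AC50.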

Assay [2] is described as follows: Stat Signaling Pathway (AID 446).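 Further: ME-180 cervical cancer cells given 40 pM IL-6 alongside compound; SIE-controlled beta-lactamase reporter measured as 460/530 nm FRET emission ratio; on the % scale 0 is the no-effect control and ±100 the full control effect.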 The settings on record: ME-180 SIE beta-lactamase reporter, IL-6 stimulated, 5 h; at 17.2 µM (top of the series) unless noted. The essentials: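 FRET read-out (405 nm excitation, 460/530 nm emission) of a beta-lactamase reporter under a STAT-inducible element in ME-180 cervical carcinoma cells. Cells with compound receive 40 pM IL-6 for 5 h. Values are normalised to AC90 stimulation and AC90 JAK-inhibitor controls.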

Assay [3] concerns the target Glucocorticoid receptor (Homo sapiens) (UniProt P04150). As to the kind of experiment: GR-GFP Redistribution (AID 450;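 active means compounds whose dose series gives a full or clear partial fitted curve of increased nuclear translocation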; further: potency means the concentration at half of the fitted maximal effect).
Assay [4] in a line: qHTS Assay for Identification of Small Molecule Agonists for Hypoxia Response Element Signaling Pathway (AID 914; active means well fitted activation curve with a large enough effect in the signal ratio, with a control signal flat, not every such curve was filed as active; the % refers to the signal ratio; further: potency means the concentration at half of the fitted maximal effect; on activation: % of control where 0% means no effect). Particulars: ME-180 (cervical carcinoma) HRE-bla reporter, beta-lactamase ratio, CoCl2, 17 h; activation: active compounds read high. In outline:
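Positive modulation of EC50 CoCl2-induced hypoxia response element signaling is measured in ME-180 cells with a beta-lactamase reporter. Compounds are titrated, incubation runs 17 hours, and %Activity derives from the blue/green ratio.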
For orientation: qHTS replaces the single test concentration by a dilution series.

The nature of assay [5]: qHTS for Inhibitors of the vitamin D receptor (VDR): Hit Validation using a Texas Red Assay (AID 602201; active means well fitted curve in the direction sought with a large enough effect; an effect the other way counts as inactive or inconclusive; further: potency means the concentration at half of the fitted maximal effect). Particulars: VDR coregulator binding, Texas Red fluorescence polarization; agonist-bound VDR ligand-binding domain. In outline:
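After a 2-hour room-temperature incubation, polarization of Texas-Red emission was read (Ex 595 nm/Em 615 nm). Final mix contained 7 nM Texas Red, 1.5 uM VDR-LBD and LG19078.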

For assay [6], the target named is Tyrosyl-DNA phosphodiesterase 1 (Homo sapiens) (UniProt Q9NUW8). Nature of the assay: Confirmation Assay for Inhibitors of Tyrosyl-DNA Phosphodiesterase (TDP1) (AID 489007; active means well fitted curve in the direction sought with a large enough effect; an effect the other way counts as inactive or inconclusive; further: potency means the concentration at half of the fitted maximal effect; nearly all actives have a fitted effect of over 40% in size). Particulars: recombinant human TDP1 enzymatic activity, dose-response. The essentials:
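AlphaScreen read-out: streptavidin donor and anti-FITC acceptor beads (10 ug/ml) bind intact substrate, so Tdp1 removal of tyrosine-FITC lowers signal. Enzyme 1 nM, substrate 15 nM, 5 min reaction at room temperature after 15 min compound preincubation.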

Assay [7] deals with Tumor susceptibility gene 101 protein (Homo sapiens) (UniProt Q99816). As to the kind of experiment: qHTS Assay for Iinhibitors of HIV-1 Budding by Blocking the Interaction of PTAP/TSG101: Hit Validation (AID 651600; active means well fitted curve in the direction sought with a large enough effect; an effect the other way counts as inactive or inconclusive; further: potency means the concentration at half of the fitted maximal effect; nearly all actives have a fitted effect of over 70% in size). The essentials: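 Fluorescence polarization binding assay: Tsg101 binding domain (10 uM) mixed with compounds and FITC-labeled PTAP peptide (50 nM) in HEPES pH 7.5, 0.15 M NaCl, 0.01% Tween 20, EDTA, TCEP; 20 min at r.t.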

Assay [8] addresses Mitogen-activated protein kinase 10 (Mus musculus) (UniProt Q61831). Nature of the assay: JNK3 AlphaScreen Assay (AID 530).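 Further: kinase came from lysate of stimulated human HepG2 cells; signal reports phosphorylation of biotinylated GST-cJun 1-79 at Ser73 with 10 µM ATP; on the % scale 0 is the no-effect control and ±100 the full control effect.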 The essentials:
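Kinase buffer: 20 mM Tris-HCl pH 7.6, 10 mM MgCl2, 1 mM DTT, 0.1 mM Na3VO4, 0.01% Tween-20; ATP 10 uM. Substrate biotin-GST-cJun(1-79), enzyme from activated HepG2 lysates. Detection by Ser73 phospho-antibody AlphaScreen.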
Background: Alpha assays give light when donor and acceptor beads are brought close together.

Assay [9] deals with 3',5'-cyclic-AMP phosphodiesterase 4B (Homo sapiens) (UniProt Q07343). Nature of the assay: qHTS Assay for Inhibitors of PDE-IV (AID 607; active means well fitted activation curve with a large enough effect in the main read-out, with a control signal flat, not every such curve was filed as active; further: % of control where 0% means no effect). The essentials: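 Cell-based read-out of cAMP via a modified cyclic nucleotide-gated channel and membrane potential dye (535/590 nm) in HEK293 cells expressing PDE4 endogenously. Compounds tested up to 22.9 uM final; 100 uM RO 20-1724 reference.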
3',5'-cyclic-AMP phosphodiesterase 4B (Homo sapiens), sequence (Q07343 whole entry, looked up): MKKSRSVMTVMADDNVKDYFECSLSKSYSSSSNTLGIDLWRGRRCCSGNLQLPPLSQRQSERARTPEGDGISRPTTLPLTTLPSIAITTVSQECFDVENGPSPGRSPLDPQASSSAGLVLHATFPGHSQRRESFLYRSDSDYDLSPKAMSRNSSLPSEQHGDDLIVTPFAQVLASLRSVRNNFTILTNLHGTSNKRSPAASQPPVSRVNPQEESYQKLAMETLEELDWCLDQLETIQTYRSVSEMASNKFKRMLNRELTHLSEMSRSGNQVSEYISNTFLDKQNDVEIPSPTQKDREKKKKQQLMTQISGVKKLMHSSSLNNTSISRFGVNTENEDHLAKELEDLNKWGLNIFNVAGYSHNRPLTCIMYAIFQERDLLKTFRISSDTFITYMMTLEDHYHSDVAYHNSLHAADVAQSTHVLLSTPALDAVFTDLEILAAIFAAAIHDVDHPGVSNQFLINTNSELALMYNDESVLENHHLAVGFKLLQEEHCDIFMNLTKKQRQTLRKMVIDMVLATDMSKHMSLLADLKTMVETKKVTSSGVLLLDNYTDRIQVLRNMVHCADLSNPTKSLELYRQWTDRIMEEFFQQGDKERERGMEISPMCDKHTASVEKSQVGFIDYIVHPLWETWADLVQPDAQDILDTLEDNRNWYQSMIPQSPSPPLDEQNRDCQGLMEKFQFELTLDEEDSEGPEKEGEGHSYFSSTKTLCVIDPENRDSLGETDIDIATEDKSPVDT

Glucocorticoid receptor (Homo sapiens), sequence (P04150 whole entry, looked up): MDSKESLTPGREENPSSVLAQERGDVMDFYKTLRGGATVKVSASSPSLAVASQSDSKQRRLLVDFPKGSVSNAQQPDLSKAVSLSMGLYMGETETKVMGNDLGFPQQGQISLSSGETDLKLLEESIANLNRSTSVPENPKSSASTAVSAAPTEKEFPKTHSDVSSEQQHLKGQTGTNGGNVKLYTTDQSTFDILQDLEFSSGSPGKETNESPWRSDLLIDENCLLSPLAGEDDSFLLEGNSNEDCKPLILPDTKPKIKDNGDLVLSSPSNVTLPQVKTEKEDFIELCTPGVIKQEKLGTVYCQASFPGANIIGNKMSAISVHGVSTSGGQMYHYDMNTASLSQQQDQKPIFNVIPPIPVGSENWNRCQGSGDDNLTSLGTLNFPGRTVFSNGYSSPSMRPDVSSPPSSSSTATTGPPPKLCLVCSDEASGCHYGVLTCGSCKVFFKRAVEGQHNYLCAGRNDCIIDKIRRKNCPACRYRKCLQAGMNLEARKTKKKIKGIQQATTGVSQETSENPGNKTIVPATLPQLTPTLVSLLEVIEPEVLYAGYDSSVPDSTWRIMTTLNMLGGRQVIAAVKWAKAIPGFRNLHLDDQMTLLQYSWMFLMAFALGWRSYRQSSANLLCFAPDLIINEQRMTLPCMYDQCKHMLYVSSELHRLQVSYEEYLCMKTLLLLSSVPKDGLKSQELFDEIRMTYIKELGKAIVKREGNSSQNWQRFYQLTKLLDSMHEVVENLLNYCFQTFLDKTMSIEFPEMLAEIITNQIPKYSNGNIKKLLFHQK
Tyrosyl-DNA phosphodiesterase 1 (Homo sapiens), sequence (Q9NUW8 whole entry, looked up): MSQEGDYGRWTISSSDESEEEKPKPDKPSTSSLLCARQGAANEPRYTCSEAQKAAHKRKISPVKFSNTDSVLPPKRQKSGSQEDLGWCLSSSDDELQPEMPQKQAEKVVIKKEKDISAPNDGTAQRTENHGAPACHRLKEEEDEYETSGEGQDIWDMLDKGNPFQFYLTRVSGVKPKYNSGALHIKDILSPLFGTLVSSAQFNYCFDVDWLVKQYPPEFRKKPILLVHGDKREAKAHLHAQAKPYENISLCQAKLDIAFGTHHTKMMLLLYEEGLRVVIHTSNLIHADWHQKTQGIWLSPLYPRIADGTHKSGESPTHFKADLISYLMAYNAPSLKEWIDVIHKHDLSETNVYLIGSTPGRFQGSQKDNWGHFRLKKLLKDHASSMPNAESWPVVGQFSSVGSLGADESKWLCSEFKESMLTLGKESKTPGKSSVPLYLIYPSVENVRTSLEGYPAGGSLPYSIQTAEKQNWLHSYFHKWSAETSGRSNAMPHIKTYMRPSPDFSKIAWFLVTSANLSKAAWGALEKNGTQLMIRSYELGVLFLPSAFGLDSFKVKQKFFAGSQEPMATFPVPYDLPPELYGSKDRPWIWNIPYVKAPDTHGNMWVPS
Tumor susceptibility gene 101 protein (Homo sapiens), sequence (Q99816 whole entry, looked up, the tested form may be a part): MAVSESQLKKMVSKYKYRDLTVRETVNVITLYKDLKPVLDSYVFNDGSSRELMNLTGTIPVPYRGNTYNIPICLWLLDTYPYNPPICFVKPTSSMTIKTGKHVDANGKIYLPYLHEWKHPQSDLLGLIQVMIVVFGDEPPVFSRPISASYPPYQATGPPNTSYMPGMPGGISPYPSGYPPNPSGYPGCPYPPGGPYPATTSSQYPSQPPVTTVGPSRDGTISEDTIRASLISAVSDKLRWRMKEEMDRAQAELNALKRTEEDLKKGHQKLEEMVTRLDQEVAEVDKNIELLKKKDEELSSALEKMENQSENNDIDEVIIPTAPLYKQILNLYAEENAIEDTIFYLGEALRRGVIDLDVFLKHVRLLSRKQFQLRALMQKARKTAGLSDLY

As to `CCC1(C)Cc2c(sc3c2c(=O)n(C)c2nnc(SCc4ccc5c(c4)OCO5)n32)CO1` (configuration not stated), the activity change, negative = inhibition in [1] was 11.8%. Also, in assay [2], the activity, negative = inhibition is -3.34%. Further, in [3], the Potency was above 20.6 µM. Besides, the activation in [4] was -18.9%.
As to `CNc1oc(-c2ccccc2Cl)nc1C#N`, the activity change, negative = inhibition in [1] is -4.94%. For the same compound, the activity, negative = inhibition in [2] was -0.918%. Also, the Potency in assay [3] was above 20.6 µM. In addition, the activation in assay [4] is 10.7%.
For `CCCN(CCC)C(=O)CC(c1ccc(F)cc1)c1ccco1` (configuration not stated) the same measures were 13%, -3.11%, above 20.6 µM and 13.9%.
With `CC(C)Oc1ccc(C(=O)CCN2CCCCC2)cc1`, the activity change, negative = inhibition in [1] was -9.61%. Besides, the activity, negative = inhibition in assay [2] was -10.9%. The values for the Potency in assay [3] and in assay [5] were above 20.6 µM and 3.98 µM (active), respectively.
Take `O=C(CCN1CCc2ccccc2CC1)c1ccc2c(c1)OCCO2`: in assay [1], the activity change, negative = inhibition was -22%. In addition, the activity, negative = inhibition in assay [2] was 12.8%. Moreover, the Potency in assay [3] is above 20.6 µM; in [5] it was 10 µM (active).
Consider `COc1ccc(C2=CC(c3ccc(C)cc3)n3nnnc3N2)cc1` (configuration not stated), for which the activity change, negative = inhibition in assay [1] was -20.8%. Besides, the activity, negative = inhibition in assay [2] was -14.7%. Besides, the Potency in assay [3] was above 20.6 µM; in assay [4], 10 µM (active).
On to `O=C(c1ccc(=O)oc1)N1CCOCC1`, for which the activity change, negative = inhibition in assay [1] is 17.3%. The activity, negative = inhibition in assay [2] is -0.795%. Besides, the Potency in assay [3] was above 20.6 µM. In assay [4], the activation is 5.28%.
As for `O=C1c2ccccc2-c2onc3ccc(NCc4ccco4)c1c23`, in assay [1], the activity change, negative = inhibition was -13%. Also, in assay [2], the activity, negative = inhibition is -1.03%. The Potency in assay [3] was above 20.6 µM; in assay [6], 7.08 µM (active); in assay [7] it was 1.63 µM (active).
Turning to `C[N+](C)(C)[C@@H](C1=CCCC1=O)c1ccccc1`, the activity change, negative = inhibition in [1] is 3.55% [at 7.69 µM]; in assay [8], 5.46% [at 11.4 µM]. Moreover, in assay [2], the activity, negative = inhibition is -12.6% [at 7.69 µM]. Besides, in assay [3], the Potency was above 46 µM. Moreover, in assay [9], the Potency entry was “inactive”. The activation in assay [4] was -1.62%.
As to `CCOC(=O)c1sc2c(c1C)c(=O)c(C(=O)OCC)cn2CC`, the activity change, negative = inhibition in assay [1] is -9.16%. Besides, the activity, negative = inhibition in [2] was 6.04%. Besides, in [3], the Potency is above 20.6 µM. The activation in [4] is 16.2%.
As to `CCCN(CCC)c1nc2ccccc2nc1C(C#N)C(=O)OC(C)COC` (configuration not stated), the activity change, negative = inhibition in assay [1] is -15.4%. The activity, negative = inhibition in assay [2] is -20.4%. For the same compound, in assay [3], the Potency was above 20.6 µM. In addition, the activation in assay [4] is -6.34%.
